Source: PubChem
PI5P4K alpha inh: blocks human PI5P4K alpha kinase activity | P48426 | PI5P4Kalpha enzyme, ADP-Glo luminescence, 60 min; active compounds read low | max response, % | 1.2% of 330,000 active | AID 652105; active = max response of -50% or lower; inconclusive = between -30% and -50%; inactive = -30% or higher; note: value at the top dose of about 77 µM
Target sequence (P48426 whole entry, looked up): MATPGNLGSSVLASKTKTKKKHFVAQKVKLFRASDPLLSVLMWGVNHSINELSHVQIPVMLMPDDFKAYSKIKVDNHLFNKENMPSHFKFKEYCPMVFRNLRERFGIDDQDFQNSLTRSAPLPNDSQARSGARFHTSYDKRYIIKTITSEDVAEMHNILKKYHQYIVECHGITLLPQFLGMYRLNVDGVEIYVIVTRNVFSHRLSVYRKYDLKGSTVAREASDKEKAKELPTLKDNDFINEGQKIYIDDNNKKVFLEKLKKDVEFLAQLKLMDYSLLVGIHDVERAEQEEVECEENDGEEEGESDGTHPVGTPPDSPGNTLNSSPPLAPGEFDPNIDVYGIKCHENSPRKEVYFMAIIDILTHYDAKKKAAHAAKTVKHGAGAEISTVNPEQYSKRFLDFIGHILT
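Controls without substrate or without enzyme flank wells where PI5P4Kalpha converts substrate using 5 microM ATP (final). Incubation lasts 60 minutes at room temperature; ADP formed is read by ADP-Glo luminescence.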
HP1b chromo inh: HP1-beta chromodomain-methylated histone interaction inhibition; P83916; AlphaScreen HP1-beta / biotin-H3K9me3 peptide binding; Potency, µM (highest dose often 114 µM), usual class: inhibitors; 0.56% of 390,000 active; AID 540317; note: nearly all actives have a fitted effect of over 70% in size
Target sequence (P83916 whole entry, looked up): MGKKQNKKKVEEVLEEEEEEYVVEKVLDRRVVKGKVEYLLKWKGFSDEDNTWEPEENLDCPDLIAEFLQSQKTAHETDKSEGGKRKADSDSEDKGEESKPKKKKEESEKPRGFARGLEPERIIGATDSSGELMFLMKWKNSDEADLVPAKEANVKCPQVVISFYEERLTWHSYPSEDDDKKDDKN
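AlphaScreen: HP1-beta (50 nM) preformed 30 min with biotin-H3(1-18)K9me3 peptide (50 nM) in PBS pH 7.4, 0.01% Tween-20. Compound added for 30 min at RT, then streptavidin donor/nickel chelate acceptor beads (10 ug/mL) for 30 min.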
G9a block: blocks human histone lysine methyltransferase G9a; Q96KQ7; G9a H3K9 monomethylation, AlphaScreen, 2 h; Potency, µM (titrated, usually from 102 µM), most hits filed as inhibitors; 8.8% of 350,000 active; AID 504332; note: nearly all actives have a fitted effect of over 75% in size
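Compounds were preincubated with 20 nM G9a for 15 min, after which biotinylated H3K9 peptide (500 nM) and SAM (20 uM) started a 2 h room-temperature reaction. Monomethylated product was quantified by antibody-based AlphaScreen chemiluminescence.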
BAZ2B block: BAZ2B (human) inhibition | Potency, µM (titrated, usually from 114 µM), most hits filed as inhibitors | AlphaScreen BAZ2B-H3K14Ac peptide displacement | 4.4% of 360,000 active | AID 504333 | Q9UIF8; note: nearly all actives have a fitted effect of over 60% in size
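Complex of BAZ2B and biotin-H3K14Ac (50 nM apiece) forms over 30 min at RT, then faces library compounds up to 110 uM for another 30 min; AlphaScreen beads added, 20 min dark incubation, luminescence read.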
PLK1 PBD inh: inhibitors of human PLK1 polo-box domain binding; 2.8% of 360,000 active; Potency, µM, actives largely listed as inhibitors; Plk1 PBD binding of FITC phosphopeptide, fluorescence polarization; AID 720504; note: series mostly up to about 57 µM; nearly all actives have a fitted effect of over 65% in size
JMJD2A Tudor inh: inhibitors of human JMJD2A Tudor domain. O75164. AlphaScreen JMJD2A-Tudor / H3K4me3 peptide binding. Potency, µM (doses to about 114 µM), most hits filed as inhibitors. 4.4% of 390,000 active. AID 504339; note: nearly all actives have a fitted effect of over 50% in size
Hits are given with their value; 0 = inactive; ? = inconclusive; - = no result shown; [ ] = remark or other dose. In the library only some 12% were active in any assay of this set; here they are far more common. Unless noted, calls come from the whole dose curve; as a rule, active = well fitted curve in the direction sought with a large enough effect; inconclusive = small, poorly fitted or top-dose-only effect, or another doubt; inactive = no such curve, though single readings can be large; an effect the other way counts as inactive or inconclusive.

SMILES	PI5P4K alpha inh	HP1b chromo inh	G9a block	BAZ2B block	PLK1 PBD inh	JMJD2A Tudor inh
O=[N+]([O-])c1ccc2c(c1)nc1n2CCN(CC2CCCO2)C1 (stereo not drawn)	0	0	0	0	0	0
N#Cc1ccc(C(=O)Nc2nnc(-c3cccs3)o2)cc1	0	0	-	50µM	27µM	56µM
O=C(NCc1cccs1)c1ccc(CSc2nc3cccnc3n2Cc2ccccc2F)cc1	-	?	2.5µM	8.9µM	-	5.6µM
Cc1ccc(CCC(=O)Nc2ccc(N(C)C)cc2)o1	0	0	-	?	0	?
CCCCCCCCN1C(=O)[C@H](CC(=O)N2CCN(C(=O)OCC)CC2)C[C@@]2(C(=O)OCC)CCCC=C12	0	-	-	-	0	-
CCCN(CCC)C(=S)NC(=O)c1ccc(-c2ccccc2)cc1	-	0	0[12.7 µM]	?	0	50µM
Cc1ccccc1NS(=O)(=O)c1nnc(NC(=O)CC(C)C)s1	0	0	0	0	0	0
CCc1noc(C)c1C(=O)Nc1cccc(S(=O)(=O)N2CCCCCC2)c1	0	0	8.9µM	0	0	0
COc1ccc(CN2CCNC(=O)C2CC(=O)NCCc2nc(C)c(C)s2)cc1C (stereo not drawn)	0	0	45µM	0	0	?
COc1ccc(S(=O)(=O)Oc2ccc(C(=S)N3CCOCC3)cc2OC)cc1	0	0	-	0	0	0
COc1ccc(Sc2nc(-c3ccccn3)ncc2OC)cc1	0	0	0	28.2µM	0	?
Nc1nc(SCC(=O)Nc2cccc(Oc3ccccc3)c2)n[nH]1	0	0	16µM	0	0	0
Oc1cccc(/C=N/NC(=S)NCCN2CCOCC2)c1O	0	0	0[12.7 µM]	8.9µM	0	22µM
COc1ccc(NC(=O)CN2C(=O)COc3ccc(S(=O)(=O)N4CCCCC4)cc32)cc1Cl	-	0	0	0	-	0
C#CCOCCOCCOCCNc1nc(N2CCN(C(=O)[C@H](CCC(=O)O)n3cc(C(N)[C@H](C)CC)nn3)CC2)nc(N2CCN(C(=O)[C@H](Cc3cc4ccccc4[nH]3)n3cc(C(N)[C@H](C)CC)nn3)CC2)n1 (stereo partly drawn)	-	-	0[12.7 µM]	50.1µM	-	-
Cc1ccc(-c2cc(C(=O)N3CCN(C(=O)c4ccco4)CC3)[nH]n2)cc1C	0	0	0	0	0	0
O=C(O)c1cccc(S(=O)(=O)NNc2ccccc2C(F)(F)F)c1	?	0	1.4µM	50µM	0	7.9µM
O=C(NNc1nc(-c2ccc(Br)cc2)cs1)c1ccco1	0	0	28.2µM	0	0	0
c1ccc(-c2cccc(N3CC[C@@]4(CCCNC4)C3)c2)cc1	-	-	0[12.7 µM]	-	-	-
Cc1ccc(S(=O)(=O)NN2C(=O)/C(=C\c3ccc(Cl)cc3)SC2=S)cc1	0	0	0	0	27µM	0
CCCCCCNc1ncnc2c1sc1nc(N3CCOCC3)c3c(c12)CCCC3	-	0	0	0	-	0
COc1ccc(-c2nnc(-c3cccs3)o2)cc1OC	-	0	0	0	0	0
CCCOc1ccc(C(=O)NNC(=S)NC(C)=O)cc1	-	0	?	0	0	28µM
Cc1cc(-c2nn3c(-c4ccccc4)nnc3s2)c2ccccc2n1	-	0	2.2µM	0	12µM	0
COc1ccc(/C=N/n2cnc3c([nH]c4ccc(F)cc43)c2=O)cc1CN1CCCC1	0	?	40µM	0	0	0
SMILES	PI5P4K alpha inh	HP1b chromo inh	G9a block	BAZ2B block	PLK1 PBD inh	JMJD2A Tudor inh
CCc1ccc(-c2cn(C3CCCCC3)c(=S)[nH]2)cc1	?	?	?	18µM	0	28µM
O=C(COC(=O)c1ccccn1)Nc1ccccc1Cl	0	0	10µM	?	0	32µM
CCN(CC)S(=O)(=O)c1cccc(C(=O)N2CC(O)CC2C(=O)O)c1 (stereo not drawn)	0	0	0	0	0	0
COc1cc(C2c3c(-c4ccccc4O)n[nH]c3C(=O)N2Cc2ccco2)ccc1OCC(C)C (stereo not drawn)	-	0	0	?	-	?
COc1ccc(Nc2sc(C(=O)c3ccc(Cl)cc3)c(N)c2C(=O)Nc2ccccc2OC)cc1	0	0	?	?	0	?
COC(=O)CSCc1nc2ccccc2[nH]c1=O	0	0	20µM	0	12µM	0
CCOC(=O)CN(C(=O)c1snc(C(N)=O)c1N)C(C(=O)NC1CCCCC1)c1ccc(F)cc1 (stereo not drawn)	0	0	0	79µM	0	?
CC(Oc1ccc(Cl)cc1)C(=O)NNC(=S)NC(=O)c1ccco1 (stereo not drawn)	0	0	11µM	0	0	0
O=[N+]([O-])c1ccccc1/C=C/C=N/n1c(-c2ccccc2F)n[nH]c1=S	0	?	1.8µM	?	?	45µM
CCOC(=O)c1ccccc1NC(=O)N1CCCN(S(=O)(=O)c2ccc3c(ccn3CC)c2)CC1	-	0	0	0	-	0
COC(=O)c1cc(-c2ccc(C)cc2)c2c(=O)n(C)c(=O)n(C)c2n1	-	0	0	0	-	0
O=S(=O)(c1ccc2[nH]c3c(c2c1)CCCC3)N1CCN(c2cccc(C(F)(F)F)c2)CC1	-	0	0	0	-	?
CC(C)OCCCn1c(=O)c2ccccc2n2c(-c3cc(Cl)ccc3O)nnc12	-	0	0	0	-	0
CCOC(=O)N1CCN(c2cc3[nH]c(=S)[nH]c3cc2F)CC1	-	0	2.2µM	0	0	45µM
Cc1ccc(-c2cc(C(=O)N3CCN(c4ccc(O)cc4)CC3)c3ccccc3n2)cc1	0	?	-	-	0	28µM
COc1cc(NC(C)CCc2ccccc2)cc(OC)c1OC (stereo not drawn)	0	?	-	?	0	45µM
CCOC(=O)CSc1nnc(NC(=O)c2cc([N+](=O)[O-])cc([N+](=O)[O-])c2)s1	0	0	25µM	0	0	?
COc1cccc(CN2CC(C(=O)NCCOc3cccnc3)CCC2=O)c1 (stereo not drawn)	0	0	0	0	17µM	0
Cc1[nH]c(=O)[nH]c(=O)c1/C=N/NC(=O)[C@H](CC(C)C)NC(=O)OC(C)(C)C	0	0	?	0	0	0
CCc1nnc2c(N3CCN(c4cccc(C(F)(F)F)c4)CC3)nc3ccccc3n12	-	0	0	0	-	0
O=C1/C(=C\c2ccc(Cl)c(Cl)c2)CN(C(=O)CCN2CCOCC2)C/C1=C/c1ccc(Cl)c(Cl)c1	0	0	-	-	0	35.5µM
O=C(CCS(=O)CCC(=O)NCc1ccccc1)NCc1ccccc1	0	0	50µM	0	0	0
O=C(COC(=O)/C=C/C(=O)N1CCN(c2ccccc2)CC1)NC(c1ccccc1)c1ccccc1	0	0	?	45µM	0	0
O=C(CNC(=O)c1ccccc1)NCCCSc1ccccc1	0	0	-	-	0	0
O=[N+]([O-])c1ccc(O)c(NC(=S)Nc2ccccc2)c1	?	?	4.5µM	0	27µM	?
CCN(CC(=O)Nc1ccc2c(c1)OCCO2)C(=O)/C=C/c1ccc([N+](=O)[O-])cc1	0	0	?	0	0	0
O=C(Nc1ccccn1)C1CCCN(c2ncnc3c2nc2n3CCCCC2)C1 (stereo not drawn)	0	0	0	0	0	0
Cn1c(=O)[nH]c(=O)c2c1nc(NCCN)n2CCOc1ccccc1	0	0	0[0.501 µM]	0	0	0
